HP1b binding inh: inhibitors of HP1-beta chromodomain binding to methylated histone tails; AlphaScreen HP1-beta / biotin-H3K9me3 peptide binding; Potency, µM (series often up to 114 µM), inactives show top-dose activity change, negative = inhibition, actives largely listed as inhibitors; hit rate 0.56% among 390,000; AID 540317; also: nearly all actives have a fitted effect of over 70% in size
Target sequence (P83916 whole entry, looked up): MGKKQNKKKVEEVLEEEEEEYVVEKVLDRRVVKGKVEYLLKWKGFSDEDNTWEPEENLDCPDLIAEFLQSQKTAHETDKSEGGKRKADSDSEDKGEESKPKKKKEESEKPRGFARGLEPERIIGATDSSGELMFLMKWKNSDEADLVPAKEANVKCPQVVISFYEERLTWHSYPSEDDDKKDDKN
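AlphaScreen: HP1-beta (50 nM) preformed 30 min with biotin-H3(1-18)K9me3 peptide (50 nM) in PBS pH 7.4, 0.01% Tween-20. Compound added for 30 min at RT, then streptavidin donor/nickel chelate acceptor beads (10 ug/mL) for 30 min.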
JMJD2A Tudor: blocks the human JMJD2A Tudor domain; AlphaScreen JMJD2A-Tudor / H3K4me3 peptide binding; Potency, µM (series often up to 114 µM), without a hit: top-dose activity change, negative = inhibition, most hits filed as inhibitors; hit rate 4.4% among 390,000; AID 504339; also: % is scaled to controls: 0 for no effect and ±100 for the full control effect; nearly all actives have a fitted effect of over 50% in size
Sfp inh: blocks B. subtilis Sfp PPTase activity. hit rate 3.5% among 310,000. Potency, µM, inactives show largest response in the series, negative = inhibition, hits mostly inhibitors. AID 1490. Q9F4F7. Biochemical Sfp PPTase activity, qHTS;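 also: the enzyme is Sfp with the accession as filed and its product quenches rhodamine fluorescence; 0% = enzyme reaction without inhibitor and -100% = no enzyme wells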
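Sfp 15 nM + cpd, 15 min RT; start w/ rhodamine-CoA 5 uM, BHQ-2-YbbR 12.5 uM (final); 50 mM Hepes pH 7.6, 10 mM MgCl2, 0.01% NP-40, 0.01% BSA; read 525/598 nm at 0 and 30 min.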
G9a inh: G9a (human) methyltransferase inhibition; Potency, µM (series often up to 102 µM), for the others: at the highest dose activity, negative = inhibition, most hits filed as inhibitors; Q96KQ7; hit rate 8.8% among 350,000; AID 504332; G9a H3K9 monomethylation, AlphaScreen, 2 h; also: % is scaled to controls: 0 for no effect and ±100 for the full control effect; nearly all actives have a fitted effect of over 75% in size
Target sequence (Q96KQ7 913-1193 limits assumed): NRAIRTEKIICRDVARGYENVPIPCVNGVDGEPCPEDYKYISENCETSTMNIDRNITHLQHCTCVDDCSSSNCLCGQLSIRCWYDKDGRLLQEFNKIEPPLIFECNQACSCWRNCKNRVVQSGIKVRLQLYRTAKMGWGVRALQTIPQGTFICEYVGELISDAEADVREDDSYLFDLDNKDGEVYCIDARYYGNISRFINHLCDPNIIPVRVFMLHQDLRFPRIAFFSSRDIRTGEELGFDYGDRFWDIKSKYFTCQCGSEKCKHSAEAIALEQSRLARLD
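Readings reflect AlphaScreen signal from monomethyl-H3K9 antibody detection. HMT at 20 nM; substrate b-H3K9 500 nM; cofactor SAM 20 uM; 2 h RT reaction; compounds tested as titrations in qHTS with 15 min preincubation.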
PLK1 PBD inh: blocks phosphopeptide binding to human PLK1 polo-box domain. P53350. Plk1 PBD binding of FITC phosphopeptide, fluorescence polarization. Potency, µM, for the others: max response, negative = inhibition, most hits filed as inhibitors. hit rate 2.8% among 360,000. AID 720504; also: series mostly up to about 57 µM; % is scaled to controls: 0 for no effect and ±100 for the full control effect; nearly all actives have a fitted effect of over 65% in size
BAZ2B inh: BAZ2B (human) inhibition; Potency, µM (top dose mostly 114 µM), inactives show top-dose activity change, negative = inhibition, most hits filed as inhibitors; AID 504333; hit rate 4.4% among 360,000; AlphaScreen BAZ2B-H3K14Ac peptide displacement; Q9UIF8; also: % is scaled to controls: 0 for no effect and ±100 for the full control effect; nearly all actives have a fitted effect of over 60% in size
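BAZ2B 50 nM plus b-H3(5-23)K14Ac 50 nM, PBS pH 7.4/0.01% Tween-20, 30 min RT; compound added (max 110 uM), 30 min RT; streptavidin donor/Ni-chelate acceptor beads 10 ug/mL final, 20 min dark; AlphaScreen read.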
Starred values were filed as active, the others as inactive; u = inconclusive; x = no result shown; [ ] = another dose, or the depositor's remark. This is a sample that favours compounds with a hit; in the whole collection about 12% have one here. Calls follow the shape of the dose curve; as a rule, active = well fitted curve in the direction sought with a large enough effect; inconclusive = small, poorly fitted or top-dose-only effect, or another doubt; inactive = no such curve, though single readings can be large; an effect the other way counts as inactive or inconclusive. Potency is read from the fitted curve at half-maximal effect.

SMILES	HP1b binding inh	JMJD2A Tudor	Sfp inh	G9a inh	PLK1 PBD inh	BAZ2B inh
N#CC1(NC(=O)CSc2nnc(Nc3ccccc3F)s2)CCCC1	21.6%	-6.0%	x	u	-5.3%	9.0%
Cc1nc(C(=O)Nc2cc(F)cc(Cl)c2)sc1C1(C)CC(c2ccccc2)=NO1 (configuration not stated)	37.2%	-8.3%	x	x	-7.7%	x
NC(=O)NC(=O)CC1S/C(=N/N=C2\CSC(=O)N2)NC1=O (configuration not stated)	48.1%	8.91µM*	11.2µM*	0.794µM*	-0.4%	3.16µM*
CCS(=O)(=O)c1nc(S(=O)(=O)c2ccc(C)cc2)c(N2CC(C)OC(C)C2)s1 (configuration not stated)	56.4%	2.0%	6.8%	x	1.6%	-1.6%
COc1ccc(NC(=O)CSc2nnc(-c3ccccc3C)n2N)cc1OC	34.2%	-8.1%	1.1%	12.0%	0.9%	-0.3%
CCC(C)c1ccc(-n2c(=O)c3ccccc3n3c(=S)[nH]nc23)cc1 (configuration not stated)	-30.2%	-10.3%	u	1.12µM*	21.2µM*	3.2%
S=C(NCc1ccc2[nH]c3c(c2c1)CCCC3)Nc1ccccc1Cl	u	50.1µM*	-9.8%	39.8µM*	-0.5%	35.5µM*
COc1ccc(-n2cc(-c3ccc(Cl)cc3)[nH]c2=S)cc1	47.0%	0.0%	1.9%	x	-2.7%	-2.0%
COc1ccc(S(=O)(=O)Nc2ccc(-n3cccc3)cc2)cc1	44.7µM*	56.2µM*	-14.6%	50.1µM*	u	70.8µM*
Cc1ccc(CCNC(=O)c2cc3c(=O)n(C)c4ccccc4c3n2C)cc1	7.1%	-17.5%	x	-0.3%[59 µM]	x	-15.4%
CN(C)CCN(C(=O)c1ccc2c(c1)CCCC2)c1nc2cc3c(cc2s1)OCCO3	u	44.7µM*	-0.2%	x	-0.7%	-1.3%
O=C(CN1CCN(S(=O)(=O)c2ccc(Cl)cc2)CC1)NCC1(N2CCOCC2)CCCCC1	28.3%	-17.2%	x	-10.1%[12.7 µM]	-9.0%	-0.4%
CCCCNc1sc(S(=O)(=O)CC)nc1S(=O)(=O)c1ccc(C)cc1	20.8%	-10.1%	x	3.2%[59 µM]	x	0.3%
O=C(CNS(=O)(=O)c1ccccc1)N/N=C\c1ccc(Cl)cc1	u	-33.0%[57.1 µM]	-8.8%	13.3%[59 µM]	23.8µM*	7.3%
O=C(c1ccco1)C(O)c1ccco1 (configuration not stated)	22.0%	-9.9%	12.3%	50.1µM*	u	-12.8%
c1ccc(-c2nn3c(Cn4nnc5ccccc54)nnc3s2)nc1	-28.4%	u	15.8µM*	u	26.7µM*	-31.2%
CC(C)C[C@H](NC(=O)[C@H](CO)NC(=O)[C@@H]1CCCN1C(=O)[C@H](Cc1ccc(O)cc1)NC(=O)[C@H](CC(C)C)NC(=O)[C@H](CC(C)C)NC(=O)[C@@H]1CCCN1C(=O)[C@@H](NC(=O)[C@H](CO)NC(=O)[C@H](CO)NC(=O)[C@H](CO)NC(=O)[C@H](CO)NC(=O)[C@@H]1CCCN1C(=O)[C@@H](NC(=O)[C@@H](N)CO)C(C)C)[C@@H](C)O)C(=O)N[C@@H](C)C(=O)N[C@@H](CC(C)C)C(=O)N1CCC[C@H]1C(=O)N[C@@H](C)C(=O)N1CCC[C@H]1C(=O)O	x	x	6.7%	x	x	x
Cc1cccc(NC(=O)c2ccc(F)c(S(=O)(=O)NCc3ccco3)c2)c1	15.6%	-26.9%	-6.3%	50.1µM*	-15.4%	u
CCCCSc1nc2c([nH]1)c(=O)n(C)c(=S)n2C	22.9%	-8.3%	x	x	-11.4%	x
Cc1ccc(CNC(=O)c2c(C)cc(=O)oc2C)cc1	22.0%	-11.3%	3.8%	-48.2%	-5.5%	2.1%
O=C(OCc1nnc(-c2ccccc2)o1)c1ccc(S(=O)(=O)NCc2ccco2)cc1	u	79.4µM*	-20.0%	9.2%[12.7 µM]	-25.9%	79.4µM*
Cc1ccccc1NC(=O)CC1SC(=NC2CCCCC2)NC1=O (configuration not stated)	53.2%	-8.6%	-13.5%	-26.7%[59 µM]	-5.3%	9.7%
CC12CCC(C(=O)N(CSC(=S)N/N=C\c3ccccc3)C1=O)C2(C)C (configuration not stated)	-3.0%	-28.2%[11.4 µM]	29.3%	-9.4%[59 µM]	3.36µM*	-32.4%
CC1(C)C2CCC1(C)C(NC(=O)COC(=O)c1ccc(S(C)(=O)=O)c([N+](=O)[O-])c1)C2 (configuration not stated)	13.9%	-7.1%	x	x	x	x
S=c1[nH]nc(-c2ccncc2)n1/N=C/c1cccc(Cl)c1	35.2%	11.2µM*	-11.5%	1µM*	-10.8%	-34.2%
SMILES	HP1b binding inh	JMJD2A Tudor	Sfp inh	G9a inh	PLK1 PBD inh	BAZ2B inh
COc1cc(OC)c2c(-c3ccccc3)cc(=O)oc2c1C(CC(=O)N1CCN(c2ccccc2)CC1)c1ccc(N(C)C)cc1 (configuration not stated)	u	6.31µM*	-13.0%	u	-0.2%	8.91µM*
Cc1ccc(C)c(CSc2nnc(-c3ccccn3)n2N)c1	25.6%	39.8µM*	11.6%	-24.0%[59 µM]	-26.5%	x
O=C(CSC1=NS(=O)(=O)c2cc(Cl)ccc2N1)NCc1ccccc1	22.8%	-4.1%	x	-8.7%	1.5%	6.4%
Cc1ccc(-c2c(=O)n(O)c3ccccc3[n+]2[O-])cc1	-10.3%	u	10.8%	50.1µM*	-13.8%	-20.0%
COCCCn1c(Cc2csc(Nc3cccc(Cl)c3)n2)nnc1SCC(=O)OC	-7.5%	56.2µM*	25.1µM*	28.2µM*	-16.4%	u
CN1C[C@@H]2C[C@H]1CN2c1cc2c(cc1F)c(=O)c(C(=O)O)cn2C1CC1	x	x	11.4%	16.7%[59 µM]	x	x
O=[N+]([O-])c1ccc(Cl)c(/C=N/N2CCN(Cc3ccccc3Cl)CC2)c1	u	u	5.4%	44.7µM*	-9.9%	25.1µM*
CCCCOc1ccc(CNC(=O)c2ccc(NC(=O)N3CCSc4ncccc43)cc2)cc1	6.4%	-6.9%	x	-0.2%[59 µM]	x	-17.4%
C/C=C/C=C/C(=O)N1CC2(CC(c3cccc(NC(=O)/C=C/C)c3)=NO2)C[C@@H]1C(N)=O (some centres not stated)	14.2%	-30.3%	28.2µM*	u	-17.4%	-1.6%
O=C(Cn1nc(-c2cccc(Cl)c2)ccc1=O)NCC1COCCO1 (configuration not stated)	41.4%	3.1%	x	-4.9%	-3.9%	79.4µM*
Cc1ccc(-c2nn3c(C)nnc3c3ccccc23)cc1S(=O)(=O)NCC(C)O (configuration not stated)	45.4%	-17.7%	x	11.2%[59 µM]	x	-11.4%
CCc1nc(SCC(=O)NNC(=O)C(C)C)c2ccccc2n1	14.2%	-11.1%	3.6%	19.7%[59 µM]	-8.4%	-4.7%
O=C(NCCCc1ccncc1)C1CCC(=O)N(Cc2cccc(F)c2)C1 (configuration not stated)	9.3%	-20.3%	15.9%	10.6%	29.9µM*	-1.7%
Cc1ccc(C)c(NC(=O)CCC(=O)NNC(=S)Nc2ccccc2)c1	54.2%	-0.3%	12.0%	50.1µM*	-10.1%	-14.5%
COC(=O)CNC(=O)C1Nc2ccc(OC(F)(F)F)cc2C2C=CCC12 (configuration not stated)	38.4%	-16.6%	x	x	-1.5%	x
O=C(Nc1nccs1)c1cnccn1	-1.6%	u	u	6.31µM*	-0.7%	u
COC(=O)C1CCN(S(=O)(=O)c2ccc(N3CCCCS3(=O)=O)cc2)CC1	21.3%	-4.3%	x	2.0%[59 µM]	x	-2.7%
CC(C)c1ccc(/C=N/NC(=O)c2nnn(-c3nonc3N)c2CN(C)C2CCCCC2)cc1	21.0%	-30.4%	20.1%	8.6%	u	-3.8%
CCOc1ccc2nc(SCC(=O)NC(=O)NCc3ccco3)[nH]c2c1	5.8%	-20.1%	-6.4%	50.1µM*	-4.7%	u

From PubChem
